Measurements taken from the supplement of paper PMC10849652.
The full data set covers some 8,800 targets. This sample favours those with a hit. About 0.5% of all pairs of compound and target were hits.

Columns and labels:
Experiment in all cases: log2 fold change, soluble protein after heating vs DMSO (PISA); higher = thermal stabilisation; K562 lysate, 10 uM; active = over 0.2 and 3.5 SD of the protein, either way, in both replicates (recomputed)
[1] = compound: CS(=O)(=O)CCNCc1ccc(-c2ccc3ncnc(Nc4ccc(OCc5cccc(F)c5)c(Cl)c4)c3c2)o1 [lapatinib]
Method in brief: (§1)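 Log-two fold change in thermal stability relative to solvent controls is reported from duplicates. For each sample, crude K562 extract from dounce-homogenised pellets in PBS pH 7.4 with 1 mM MgCl2, at 1 mg/mL protein, was treated with 10 μM compound for 30 min. Aliquots heated for 3 min across 48°C-58°C were pooled, brought to 0.5% NP-40 at 4°C and cleared at 21,000xg for 90 min. The supernatant was quantified by TMTpro 16plex LC-MS/MS with channel sums equalised.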

[2] = compound: CS(=O)(=O)N1CCN(Cc2cc3nc(-c4cccc5[nH]ncc45)nc(N4CCOCC4)c3s2)CC1 [pictilisib]
Method in brief: as §1

[3] = compound: C[C@@H](Oc1cc(-c2cnn(C3CCNCC3)c2)cnc1N)c1c(Cl)ccc(F)c1Cl [crizotinib]
Method in brief: as §1

[4] = compound: C[C@H](C1=CC=C(C=C1)C(=O)NC2=C3C=CNC3=NC=C2)N
Method in brief: as §1

[5] = compound: C[C@H](Nc1ncnc2nc[nH]c12)c1cc2cccc(Cl)c2c(=O)n1-c1ccccc1 [duvelisib]
Method in brief: as §1

[6] = compound: Cc1cc(Nc2cc(CN3CCOCC3)c3nc(C)c(Cc4ccc(Cl)cc4F)n3n2)n[nH]1 [gandotinib]
Method in brief: as §1

[7] = compound: Cc1cc(Nc2cc(N3CCN(C)CC3)nc(Sc3ccc(NC(=O)C4CC4)cc3)n2)n[nH]1 [tozasertib]
Method in brief: as §1

[8] = compound: Cc1ccc(-n2nc(C(C)(C)C)cc2NC(=O)Nc2ccc(OCCN3CCOCC3)c3ccccc23)cc1 [doramapimod]
Method in brief: as §1

[9] = compound: Cc1ccc(NC(=O)c2ccc(CN3CC[C@H](N(C)C)C3)c(C(F)(F)F)c2)cc1Nc1nccc(-c2cncnc2)n1 [bafetinib]
Method in brief: as §1

[10] = compound: Cc1cccc(CC(=O)N2CCc3c2ccc(-c2cn(C)c4ncnc(N)c24)c3F)n1
Method in brief: as §1

[11] = compound: Cc1cn(-c2cc(NC(=O)c3ccc(C)c(Nc4nccc(-c5cccnc5)n4)c3)cc(C(F)(F)F)c2)cn1 [nilotinib]
Method in brief: as §1

[12] = compound: Cc1nc(Nc2n[nH]c3c2CN(C(=O)N[C@H](CN(C)C)c2ccccc2)C3(C)C)c2sccc2n1
Method in brief: as §1

[13] = compound: Cc1nc(Nc2ncc(C(=O)Nc3c(C)cccc3Cl)s2)cc(N2CCN(CCO)CC2)n1 [dasatinib]
Method in brief: as §1

[14] = compound: Cc1ncc(-c2ccnc(Nc3ccc(S(C)(=O)=O)cc3)n2)n1C(C)C
Method in brief: as §1

[15] = compound: Cn1cc(-c2ccc3c(c2)CCN3C(=O)Cc2cccc(C(F)(F)F)c2)c2c(N)ncnc21
Method in brief: as §1

[16] = compound: Cn1cc(CNCC2CCN(c3ncc(C(=O)NO)cn3)CC2)c2ccccc21 [quisinostat]
Method in brief: as §1

[17] = compound: Cn1cncc1[C@@](N)(c1ccc(Cl)cc1)c1ccc2c(c1)c(-c1cccc(Cl)c1)cc(=O)n2C [tipifarnib]
Method in brief: as §1

[18] = compound: NC(=O)Nc1cc(-c2cccc(F)c2)sc1C(=O)N[C@H]1CCCNC1
Method in brief: as §1

[19] = compound: NC(=O)c1cnc(N[C@@H]2CCCC[C@@H]2N)nc1Nc1cccc(-n2nccn2)c1
Method in brief: as §1

[20] = compound: NC1(c2ccc(-c3nc4ccn5c(=O)[nH]nc5c4cc3-c3ccccc3)cc2)CCC1
Method in brief: as §1

Measured: log2 fold change

CIB1 (UniProt Q99828)
Sequence of UniProt Q99828 (Q99828 whole entry, looked up): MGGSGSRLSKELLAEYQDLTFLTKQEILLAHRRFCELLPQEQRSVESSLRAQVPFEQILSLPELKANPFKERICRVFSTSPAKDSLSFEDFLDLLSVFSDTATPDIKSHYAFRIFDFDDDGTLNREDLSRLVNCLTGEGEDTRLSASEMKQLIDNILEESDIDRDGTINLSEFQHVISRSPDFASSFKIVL
inactive: [1] -0.073 | [2] 0.047 | [3] -0.046 | [4] 0.023 | [5] -0.006 | [6] -0.008 | [7] 0.06 | [8] 0.051 | [9] 0.115 | [10] 0.059 | [11] -0.014 | [12] -0.016 | [13] 0.022 | [14] 0.045 | [15] 0.008 | [16] 0.004 | [17] 0.002 | [18] -0.011 | [19] 0.041 | [20] 0

DNM2 (UniProt P50570)
inactive: [1] -0.003 | [2] 0.022 | [3] -0.013 | [4] 0.021 | [5] -0.007 | [6] -0.076 | [7] 0.001 | [8] 0.033 | [9] -0.011 | [10] 0.035 | [11] 0 | [12] -0.015 | [13] -0.045 | [14] -0.016 | [15] 0.028 | [16] 0.016 | [17] 0.011 | [18] 0.034 | [19] 0.037 | [20] 0.009

CMBL (UniProt Q96DG6)
Sequence of UniProt Q96DG6 (Q96DG6 whole entry, looked up): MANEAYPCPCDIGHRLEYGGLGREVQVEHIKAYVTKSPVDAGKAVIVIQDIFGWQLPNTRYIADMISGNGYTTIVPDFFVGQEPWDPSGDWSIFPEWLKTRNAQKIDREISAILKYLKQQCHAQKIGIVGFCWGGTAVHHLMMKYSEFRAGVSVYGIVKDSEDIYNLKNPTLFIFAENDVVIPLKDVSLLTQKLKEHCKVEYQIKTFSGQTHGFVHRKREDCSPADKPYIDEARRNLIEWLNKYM
inactive: [1] -0.024 | [2] 0.076 | [3] 0.065 | [4] -0.162 | [5] 0.031 | [6] 0.127 | [7] 0.016 | [8] -0.021 | [9] -0.028 | [10] -0.001 | [11] -0.029 | [12] 0.054 | [13] 0.155 | [14] 0.006 | [15] -0.025 | [16] -0.047 | [17] -0.001 | [18] -0.027 | [19] -0.023 | [20] 0.149

COX20 isoform 2 (UniProt Q5RI15)
Sequence of UniProt Q5RI15 (Q5RI15 whole entry, looked up): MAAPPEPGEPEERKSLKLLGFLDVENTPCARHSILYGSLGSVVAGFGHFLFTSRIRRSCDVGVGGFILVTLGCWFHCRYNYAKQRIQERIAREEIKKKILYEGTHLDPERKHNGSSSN
active: [4] 0.455
inactive: [1] 0.016 | [2] 0.186 | [3] 0.054 | [5] -0.007 | [6] -0.144 | [7] -0.053 | [8] -0.036 | [9] 0.144 | [10] -0.273 | [11] 0.051 | [12] -0.023 | [13] 0.07 | [14] -0.024 | [15] 0.013 | [16] -0.017 | [17] 0.117 | [18] -0.026 | [19] -0.058 | [20] -0.03

CPT1A (UniProt P50416)
inactive: [1] 0.013 | [2] 0.014 | [3] 0.114 | [4] 0.009 | [5] 0.021 | [6] 0.057 | [7] 0.037 | [8] 0.038 | [9] -0.056 | [10] -0.027 | [11] -0.012 | [12] 0.049 | [13] 0.015 | [14] -0.022 | [15] 0.008 | [17] 0.056 | [18] -0.09 | [19] -0.028 | [20] -0.038
active: [16] 0.308

DDX54 isoform 2 (UniProt Q8TDD1)
Sequence of UniProt Q8TDD1 (Q8TDD1 whole entry, looked up): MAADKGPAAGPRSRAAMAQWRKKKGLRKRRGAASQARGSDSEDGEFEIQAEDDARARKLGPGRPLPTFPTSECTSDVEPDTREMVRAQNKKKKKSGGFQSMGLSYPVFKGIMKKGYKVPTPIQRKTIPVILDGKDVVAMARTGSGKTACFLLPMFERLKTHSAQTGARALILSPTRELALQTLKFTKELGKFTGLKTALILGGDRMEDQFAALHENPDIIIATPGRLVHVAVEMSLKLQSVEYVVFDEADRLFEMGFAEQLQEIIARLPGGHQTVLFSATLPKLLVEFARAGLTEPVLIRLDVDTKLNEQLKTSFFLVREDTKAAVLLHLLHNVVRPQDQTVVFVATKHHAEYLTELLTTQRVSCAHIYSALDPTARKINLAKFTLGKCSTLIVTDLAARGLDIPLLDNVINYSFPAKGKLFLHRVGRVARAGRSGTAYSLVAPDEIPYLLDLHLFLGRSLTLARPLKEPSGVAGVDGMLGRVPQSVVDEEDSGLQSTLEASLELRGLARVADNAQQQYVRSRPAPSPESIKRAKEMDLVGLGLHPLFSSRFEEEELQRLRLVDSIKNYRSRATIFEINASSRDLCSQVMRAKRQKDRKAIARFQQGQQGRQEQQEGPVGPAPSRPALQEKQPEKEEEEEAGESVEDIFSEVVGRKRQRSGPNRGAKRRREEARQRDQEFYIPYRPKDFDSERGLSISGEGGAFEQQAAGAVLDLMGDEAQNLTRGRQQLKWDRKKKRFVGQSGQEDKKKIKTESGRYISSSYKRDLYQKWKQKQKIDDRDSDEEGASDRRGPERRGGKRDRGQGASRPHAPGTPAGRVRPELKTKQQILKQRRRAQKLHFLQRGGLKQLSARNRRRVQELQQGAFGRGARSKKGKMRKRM
inactive: [1] -0.03 | [2] 0.075 | [3] -0.057 | [4] -0.025 | [5] 0.025 | [6] 0.01 | [7] 0.035 | [8] 0.019 | [9] 0.11 | [10] 0.101 | [11] 0.047 | [12] -0.035 | [13] 0.002 | [14] 0.019 | [15] 0.089 | [16] 0.042 | [17] -0.023 | [18] 0.021 | [19] 0.001 | [20] 0.011

CSNK1G3 (UniProt Q9Y6M4)
Sequence of UniProt Q9Y6M4 (Q9Y6M4 whole entry, looked up): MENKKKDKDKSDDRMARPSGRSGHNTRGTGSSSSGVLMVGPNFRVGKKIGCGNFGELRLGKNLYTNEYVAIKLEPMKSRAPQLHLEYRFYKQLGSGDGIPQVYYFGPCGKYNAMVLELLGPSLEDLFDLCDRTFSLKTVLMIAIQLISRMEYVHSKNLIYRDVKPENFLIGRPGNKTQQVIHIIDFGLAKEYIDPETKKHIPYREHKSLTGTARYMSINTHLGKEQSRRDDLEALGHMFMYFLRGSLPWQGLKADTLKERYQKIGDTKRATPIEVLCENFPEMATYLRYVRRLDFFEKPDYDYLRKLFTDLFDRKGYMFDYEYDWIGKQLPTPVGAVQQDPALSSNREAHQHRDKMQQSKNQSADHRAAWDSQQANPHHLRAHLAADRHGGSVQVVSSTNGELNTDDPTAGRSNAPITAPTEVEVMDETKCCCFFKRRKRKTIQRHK
inactive: [1] -0.155 | [2] 0.118 | [3] 0.026 | [4] 0.214 | [5] -0.042 | [6] -0.032 | [7] -0.048 | [8] -0.003 | [9] -0.09 | [10] -0.021 | [11] -0.029 | [13] 0.002 | [15] 0.014 | [16] -0.067 | [17] 0.001 | [19] 0 | [20] 0.086
active: [12] 0.428 | [14] 0.388 | [18] 0.397

CNOT2 (UniProt Q9NZN8)
inactive: [1] -0.027 | [2] -0.014 | [3] -0.023 | [4] 0.111 | [5] -0.008 | [6] -0.093 | [7] 0.001 | [8] -0.01 | [9] 0.024 | [10] -0.005 | [11] 0.013 | [12] -0.011 | [13] -0.024 | [14] 0.009 | [15] -0.018 | [16] -0.026 | [17] -0.074 | [18] 0.024 | [19] 0.02 | [20] -0.001

COPZ1 isoform 4 (UniProt P61923)
Sequence of UniProt P61923 (P61923 whole entry, looked up): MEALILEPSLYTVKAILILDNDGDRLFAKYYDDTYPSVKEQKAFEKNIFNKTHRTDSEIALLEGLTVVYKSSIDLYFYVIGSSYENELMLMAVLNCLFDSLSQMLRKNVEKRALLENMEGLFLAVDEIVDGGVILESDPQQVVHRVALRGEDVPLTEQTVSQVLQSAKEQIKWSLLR
inactive: [1] 0.161 | [2] 0.062 | [3] 0.09 | [4] 0.083 | [5] -0.022 | [6] -0.066 | [7] 0.028 | [8] -0.044 | [9] -0.048 | [10] -0.088 | [11] 0.012 | [12] 0 | [13] 0.015 | [14] 0.088 | [15] 0.023 | [16] 0.289 | [17] 0.002 | [18] -0.029 | [19] -0.103 | [20] 0.037

DNAJC1 (UniProt Q96KC8)
active: [6] -0.262
inactive: [1] -0.057 | [2] 0.013 | [3] -0.086 | [4] 0.033 | [5] -0.046 | [7] 0.019 | [8] -0.117 | [9] 0.001 | [10] -0.064 | [11] -0.03 | [12] 0 | [13] -0.09 | [14] -0.012 | [15] 0.016 | [16] 0.04 | [17] 0.004 | [18] 0.026 | [19] -0.028 | [20] 0.028

CMSS1 (UniProt Q9BQ75)
Sequence of UniProt Q9BQ75 (Q9BQ75 whole entry, looked up): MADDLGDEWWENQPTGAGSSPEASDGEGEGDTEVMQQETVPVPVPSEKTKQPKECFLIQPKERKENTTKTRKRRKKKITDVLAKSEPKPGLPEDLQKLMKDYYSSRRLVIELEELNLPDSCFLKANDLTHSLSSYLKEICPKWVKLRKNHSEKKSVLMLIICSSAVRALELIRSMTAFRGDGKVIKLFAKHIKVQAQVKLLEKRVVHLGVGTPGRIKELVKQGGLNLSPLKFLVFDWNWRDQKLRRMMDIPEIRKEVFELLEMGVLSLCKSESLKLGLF
inactive: [1] 0.012 | [2] 0.016 | [3] -0.021 | [4] 0.176 | [5] -0.001 | [6] -0.086 | [7] 0.009 | [8] 0.015 | [9] -0.026 | [10] -0.015 | [11] -0.025 | [12] 0.014 | [13] -0.019 | [14] 0 | [15] 0.014 | [16] 0.023 | [17] 0.06 | [18] 0.013 | [19] 0.004 | [20] 0.031

CNIH4 (UniProt Q9P003)
Sequence of UniProt Q9P003 (Q9P003 whole entry, looked up): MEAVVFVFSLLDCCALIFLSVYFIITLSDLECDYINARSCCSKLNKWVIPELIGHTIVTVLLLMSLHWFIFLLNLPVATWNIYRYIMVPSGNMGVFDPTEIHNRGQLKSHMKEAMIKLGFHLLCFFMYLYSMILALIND
active: [17] -0.515
inactive: [1] 0.005 | [2] -0.139 | [3] -0.055 | [5] 0.092 | [7] -0.06 | [8] -0.082 | [9] -0.248 | [11] 0.074 | [12] -0.327 | [13] 0.132 | [14] -0.12 | [15] 0.063 | [16] -0.068 | [18] 0.088 | [19] 0.076 | [20] -0.136

DCP2 (UniProt Q8IU60)
inactive: [1] -0.027 | [2] 0.011 | [3] 0.038 | [4] 0.021 | [5] -0.011 | [6] -0.148 | [7] 0.018 | [8] 0.01 | [9] -0.062 | [10] -0.041 | [11] -0.065 | [12] -0.051 | [13] 0.009 | [14] 0.032 | [15] -0.018 | [16] -0.094 | [17] -0.012 | [18] 0.014 | [19] 0.03 | [20] 0.024

CSDE1 isoform 3 (UniProt O75534)
Sequence of UniProt O75534 (O75534 whole entry, looked up): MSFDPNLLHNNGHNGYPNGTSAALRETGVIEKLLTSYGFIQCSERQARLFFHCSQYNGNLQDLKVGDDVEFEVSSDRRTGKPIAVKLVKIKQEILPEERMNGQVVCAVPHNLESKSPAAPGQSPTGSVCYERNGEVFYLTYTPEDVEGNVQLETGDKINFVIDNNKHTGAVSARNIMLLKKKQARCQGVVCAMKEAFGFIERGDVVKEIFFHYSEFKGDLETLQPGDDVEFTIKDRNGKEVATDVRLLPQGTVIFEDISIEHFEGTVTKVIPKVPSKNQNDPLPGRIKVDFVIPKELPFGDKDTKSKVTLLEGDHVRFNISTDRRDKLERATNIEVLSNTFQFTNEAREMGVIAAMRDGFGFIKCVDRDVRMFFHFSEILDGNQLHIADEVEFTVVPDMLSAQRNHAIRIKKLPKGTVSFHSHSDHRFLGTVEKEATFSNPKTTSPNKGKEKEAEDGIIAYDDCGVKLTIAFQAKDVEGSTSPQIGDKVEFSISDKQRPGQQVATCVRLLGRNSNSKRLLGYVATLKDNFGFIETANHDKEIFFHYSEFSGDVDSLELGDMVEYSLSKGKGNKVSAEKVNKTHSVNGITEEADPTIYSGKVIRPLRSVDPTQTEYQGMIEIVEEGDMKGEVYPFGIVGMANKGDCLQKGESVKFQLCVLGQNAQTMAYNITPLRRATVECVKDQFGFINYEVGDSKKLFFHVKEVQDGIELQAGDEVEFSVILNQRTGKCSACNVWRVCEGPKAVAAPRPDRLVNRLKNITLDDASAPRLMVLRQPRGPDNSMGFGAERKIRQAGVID
inactive: [1] 0.184 | [2] -0.141 | [3] -0.179 | [4] 0.139 | [6] -0.043 | [8] 0.055 | [9] 0.126 | [10] -0.058 | [11] 0.064 | [12] -0.135 | [14] 0.016 | [16] 0.022 | [17] -0.02 | [18] -0.085 | [19] -0.021

CLPB isoform 2 (UniProt Q9H078)
inactive: [1] -0.034 | [3] -0.03 | [4] 0.024 | [5] -0.015 | [6] -0.093 | [7] 0.046 | [8] -0.01 | [9] -0.072 | [10] 0.039 | [11] -0.011 | [12] -0.003 | [13] 0.076 | [14] -0.03 | [15] 0.018 | [16] 0.008 | [17] -0.004 | [18] 0.005 | [19] 0.031 | [20] -0.016

CLASP2 isoform 3 (UniProt O75122)
Sequence of UniProt O75122 (O75122 whole entry, looked up): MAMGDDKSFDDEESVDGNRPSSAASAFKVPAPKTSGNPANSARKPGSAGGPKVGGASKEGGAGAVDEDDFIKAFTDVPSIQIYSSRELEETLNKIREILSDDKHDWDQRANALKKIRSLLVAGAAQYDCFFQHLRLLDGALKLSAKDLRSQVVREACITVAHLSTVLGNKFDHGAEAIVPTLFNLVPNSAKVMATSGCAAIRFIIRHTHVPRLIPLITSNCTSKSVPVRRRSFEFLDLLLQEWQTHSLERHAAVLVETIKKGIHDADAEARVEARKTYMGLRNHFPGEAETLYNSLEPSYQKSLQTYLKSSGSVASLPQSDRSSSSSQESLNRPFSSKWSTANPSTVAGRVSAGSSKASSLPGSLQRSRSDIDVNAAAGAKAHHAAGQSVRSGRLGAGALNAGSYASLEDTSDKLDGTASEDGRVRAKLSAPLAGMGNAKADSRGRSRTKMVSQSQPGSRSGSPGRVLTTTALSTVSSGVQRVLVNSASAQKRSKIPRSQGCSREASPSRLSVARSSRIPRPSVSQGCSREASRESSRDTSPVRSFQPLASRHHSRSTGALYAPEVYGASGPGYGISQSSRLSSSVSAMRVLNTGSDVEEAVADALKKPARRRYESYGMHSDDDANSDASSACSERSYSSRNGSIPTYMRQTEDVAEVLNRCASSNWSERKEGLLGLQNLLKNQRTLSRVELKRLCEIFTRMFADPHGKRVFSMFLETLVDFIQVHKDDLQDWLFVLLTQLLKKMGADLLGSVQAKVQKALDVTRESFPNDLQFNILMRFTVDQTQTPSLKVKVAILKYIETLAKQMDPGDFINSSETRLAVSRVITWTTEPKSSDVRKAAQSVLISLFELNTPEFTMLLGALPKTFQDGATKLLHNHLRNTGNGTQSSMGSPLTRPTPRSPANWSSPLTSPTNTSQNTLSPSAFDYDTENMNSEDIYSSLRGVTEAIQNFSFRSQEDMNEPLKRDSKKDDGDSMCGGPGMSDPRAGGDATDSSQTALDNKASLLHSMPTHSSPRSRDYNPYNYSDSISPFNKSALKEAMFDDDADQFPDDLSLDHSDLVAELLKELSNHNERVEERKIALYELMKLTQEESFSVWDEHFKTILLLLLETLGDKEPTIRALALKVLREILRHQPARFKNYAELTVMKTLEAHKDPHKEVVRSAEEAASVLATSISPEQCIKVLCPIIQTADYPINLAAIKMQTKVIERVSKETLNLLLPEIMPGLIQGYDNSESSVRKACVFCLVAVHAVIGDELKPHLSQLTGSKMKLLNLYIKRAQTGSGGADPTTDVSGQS
inactive: [1] -0.008 | [3] -0.018 | [4] -0.172 | [5] -0.015 | [6] 0.077 | [7] 0.015 | [8] 0.041 | [9] -0.021 | [11] 0.013 | [12] -0.004 | [13] -0.024 | [14] 0.02 | [15] 0.021 | [16] -0.042 | [17] -0.063 | [18] -0.07 | [19] -0.007 | [20] 0.032
active: [10] 0.247
